# LGR2 antag: blocks bursicon-induced cAMP signaling via Drosophila LGR2. HEK293 LGR2, CRE-luciferase, bursicon-stimulated, 4 h. inhibition, % at 9.99 µM. hit rate 0.35% among 380,000. AID 720647;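 active = drop in luminescence signal, shown as inhibition above about 50% in the replicate tests, limit read from the data, passing the limit was not always enough; inconclusive = probably only some replicates passing the limit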;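 also: agonist challenge used bursicon conditioned medium at about half maximal strength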
# MITF TRPM1 inh: reduces MITF-dependent TRPM1 promoter luciferase signal; SK-MEL-5 TRPM1 promoter luciferase, 24 h; inhibition, % at 12.5 µM; hit rate 0.83% among 330,000; AID 488899;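 active = mean inhibition across replicates of 60% or more, whatever share of single replicates reaches that level; inconclusive = some that reach 60%, reason not given; inactive = mean inhibition across replicates below 60%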
# PAX8 inh HTS: inhibitors of PAX8 transcriptional activity in RMG-I cells | RMG-I TPO-luciferase reporter, SteadyGlo, 24 h | inhibition, % at 12.6 µM | hit rate 1.2% among 360,000;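 active = mean replicate inhibition at least 60% with every replicate also reaching 60%; inconclusive = only one of the two criteria is met; inactive = mean below 60% and not all replicates reaching 60%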;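 also: luciferase light reporting Pax8 driven TPO promoter activity; plate controls were median of neutral control wells for no effect and mitoxantrone controls for full effect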
# LMP1 NFkB inh: Epstein-Barr LMP1 NF-kappaB reporter inhibition. LMP1-induced NF-kappaB luciferase reporter cells, luminescence. inhibition, % at 12.5 µM. hit rate 0.69% among 350,000; in the data active = inhibition above about 41%; inconclusive = no clear call, values can overlap the other calls;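 also: 0% = neutral control wells and 100% = reference inhibitor control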
# EWS-Fli block: inhibitors of EWS/Fli oncoprotein transcriptional activity. A673 NR0B1-luciferase reporter, viability-normalised. inhibition, % at 12.6 µM. hit rate 0.67% among 350,000. AID 651661;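 active = mean inhibition of at least 50% after viability correction, with every replicate also passing that limit; inconclusive = mean reaches 50% but only one of two replicates passes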;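 also: firefly luciferase signal divided by Alamar Blue viability fluorescence both relative to DMSO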
# PGC1a acetyl inh: PGC1a acetylation modulation, inhibitor mode; U2OS PGC1a acetylation, AlphaScreen anti-acetyl-lysine; with virally co-expressed GCN5 acetyltransferase; inhibition, % at 15.6 µM; hit rate 0.17% among 350,000;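 active = every replicate shows inhibition of at least 40%; inconclusive = mean inhibition at least 40% but some replicate below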;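 also: 0% = neutral control wells and 100% = positive control wells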
# An asterisk follows results filed as active; ? = inconclusive; . = no result given. This is a sample that favours compounds with a hit; in the whole collection about 2.2% have one here.
SMILES,LGR2 antag,MITF TRPM1 inh,PAX8 inh HTS,LMP1 NFkB inh,EWS-Fli block,PGC1a acetyl inh
CCOC(=O)c1ccc(NC(=O)c2nc(SC)ncc2Cl)cc1,1,-6,-2,1,-6,.
Cc1ccc(S(=O)(=O)Nc2ccc3c(c2)CC(=O)N([C@H](C)CO)C[C@@H](C)[C@@H](CN(C)Cc2ccc(Cl)c(Cl)c2)O3)cc1,26,.,30,.,4,0
NC(=O)c1c(NC(=O)c2ccc([N+](=O)[O-])o2)sc2c1CCCC2,7,62*,47,-15,-49,-1
Cc1ccc2nsnc2c1NC(=O)c1ccc(-c2cc(Cl)ccc2Cl)o1,.,72*,.,2,.,-5
C[C@H](CO)N1C[C@H](C)[C@H](CN(C)Cc2ccc(Oc3ccccc3)cc2)Oc2ccc(NC(=O)Nc3ccccc3)cc2C1=O,4,.,14,.,3,-10
N#CC(Cc1ccccc1OC(F)F)c1nc2ccccc2[nH]1 (centres undefined),-8,-5,76*,3,-10,.
Cc1noc(C)c1NC(=O)Nc1ccc2c(c1)C(=O)N([C@@H](C)CO)C[C@H](C)[C@H](CN(C)CC1CCCCC1)OCCCC[C@H](C)O2,9,.,.,.,16,-6
O=C(Nc1ccc(N2CCOCC2)c(S(=O)(=O)Nc2ccccc2Cl)c1)c1ccccc1,5,7,16,2,7,.
CC(=O)Nc1cccc(-c2cnc(N)c(C(=O)c3cccnc3)n2)c1,.,44,.,49*,.,31
Cn1cc([N+](=O)[O-])c(C(=O)Nc2nc(-c3ccc(Cl)cc3)cs2)n1,.,83*,.,-5,.,63*
CC(C)NC(=O)Nc1ccc2c(c1)C(=O)N(C)[C@@H]1CC[C@@H](CC(=O)NCc3ccc(F)cc3)O[C@@H]1CO2,3,.,-5,.,6,.
O=C(Nc1ccc2nc3n(c(=O)c2c1)CCCCC3)c1cc([N+](=O)[O-])ccc1F,?,67*,90*,-5,.,.
Cc1cc[n+](C(C)C(=O)c2ccc(-c3ccccc3)cc2)cc1 (centres undefined),-6,?,69*,15,15,1
Cc1csc(NC(=O)c2cnc3ccccc3n2)n1,58*,10,-24,17,58*,-2
O=S(=O)(c1ccc2c(c1)C(=NO)c1cc(S(=O)(=O)N3CCCCC3)ccc1-2)N1CCCCC1,.,88*,109*,85*,.,-2
CCN(C(=O)COC(=O)c1c(C)nn(-c2ccccc2)c1C)C1CCS(=O)(=O)C1 (centres undefined),-13,-28,-69,-17,-57,-6
Cc1ccccc1OC(C)c1nc(-c2ccccc2)no1 (centres undefined),.,-21,.,-4,.,-12
COc1ccccc1N1CCN(CCCNC(=O)C2CCCN(c3ncnc4c3nc3n4CCCCC3)C2)CC1 (centres undefined),-18,-10,14,66*,14,-8
CC(=O)c1sc(NC(=O)CCS(=O)(=O)c2ccc(F)cc2)nc1C,-8,.,77*,9,-12,.
O=C(O)c1ccc(-n2cncn2)c([N+](=O)[O-])c1,10,-30,-3,49*,1,10
O=c1cccccc1NCc1ccccc1,-18,-23,-24,-7,.,.
C[C@@H]1CCCCO[C@H](CN(C)S(=O)(=O)c2ccc(Cl)cc2)[C@@H](C)CN([C@@H](C)CO)C(=O)c2cc(NC(=O)Nc3ccc(C(F)(F)F)cc3)ccc2O1,1,.,82*,.,45,15
COc1cccc(C(=O)Nn2cnnc2)c1OC,12,-3,5,2,8,75*
Nc1ccc2cc3[nH]c4cc(N)ccc4c3nc2c1,.,83*,90*,62*,42,12
COc1ccc(N=Nc2ccc3ccccc3c2)c(O)c1,60*,-13,-74,-39,33,.
SMILES,LGR2 antag,MITF TRPM1 inh,PAX8 inh HTS,LMP1 NFkB inh,EWS-Fli block,PGC1a acetyl inh
O=C(c1ccccc1)N1CCC(=O)N(C(CO)Cc2ccccc2)CC1 (centres undefined),3,-1,-17,-2,4,-9
C[C@@H]1CCCCO[C@H](CN(C)C(=O)c2ccncc2)[C@H](C)CN([C@@H](C)CO)C(=O)c2cc(NC(=O)C3CCCCC3)ccc2O1,-12,.,-4,.,3,2
Cc1ccc2c(Cl)cc(Cl)c(O)c2n1,11,73*,9,40,6,-14
Cc1cc(CN(C)C(=O)c2cc(COc3ccc4ncccc4c3)on2)on1,12,10,91*,23,-1,7
CN(C)CCN(Cc1ccc(Cl)cc1)c1ccccn1,11,-1,-9,52*,4,-4
C[C@H](CO)N1C[C@H](C)[C@H](CN(C)Cc2ccc(C(F)(F)F)cc2)OCc2ccccc2-c2ccccc2C1=O,-9,.,21,.,1,1
CC[C@H](C)[C@@H](CN[C@H](C)CNC)NCCC(c1ccccc1)c1ccccc1,7,90*,75*,-53,17,-5
Cc1cc(NC(=O)CSc2nc(C(C)(C)C)nc3ccccc23)no1,-16,9,34,-1,46,.
C[C@@H]1CN([C@H](C)CO)C(=O)c2cc(NC(=O)Nc3cccc4ccccc34)ccc2O[C@@H]1CN(C)C(=O)Nc1cccc2ccccc12,2,.,78*,.,6,9
C[C@@H]1CN([C@H](C)CO)S(=O)(=O)c2ccc(C#CC3CCCC3)cc2O[C@@H]1CN(C)C(=O)Nc1cc(F)ccc1F,12,.,70*,.,44,-7
COc1ccc2c3c([nH]c2c1)[C@H](CO)N(C(=O)Nc1ccc(F)cc1)CC31CCN(C(=O)Nc2ccc3c(c2)OCO3)CC1,22,.,.,.,-6,0
O=C(Nc1cccc(Cl)c1)Nc1cc(S(=O)(=O)N2CCCCC2)ccc1Cl,34,80*,75*,4,23,.
CN(C)CCNC(=O)/C(=C/c1ccc(-c2ccc(Cl)cc2)o1)NC(=O)c1ccccc1,3,66*,11,-1,.,4
CC1CCCN(C(=O)COC(=O)c2n[nH]c3ccccc23)C1 (centres undefined),.,-76,.,61*,.,5
Cc1cc(C(=O)OCC(=O)c2ccc(Cl)c([N+](=O)[O-])c2)c2cccc(C)c2n1,0,1,8,-2,11,.
CCCN1C[C@@H](C)[C@H](OC)CN(C)C(=O)c2ccc(NC(=O)c3ccccc3F)cc2OC[C@@H]1C,-3,.,8,.,-94,1
C[C@@H]1CN([C@@H](C)CO)C(=O)c2cccc(NS(=O)(=O)c3ccccc3)c2O[C@@H]1CN(C)S(=O)(=O)c1cccs1,-7,.,.,.,44,-2
COc1ccc(C(C)NC(=O)c2ccc(Br)cc2)cc1OC (centres undefined),.,6,138*,-2,6,1
CC[n+]1ccccc1/C=C1\Sc2ccc(C)cc2N1C,13,15,42,20,55*,.

# Source: PubChem BioAssay (Broad Institute)
